# In all, about 39,000 sequences were measured (“fluorescence intensity (a.u.)”: median about 4,300, highest 2% from about 39,000 on). Only a selection was taken, and the highest values are over-represented in it overall.
# Biological target: T1, OsSMF1 (Oryza sativa, UniProt Q6ZLB0 1-436)
# T1 sequence: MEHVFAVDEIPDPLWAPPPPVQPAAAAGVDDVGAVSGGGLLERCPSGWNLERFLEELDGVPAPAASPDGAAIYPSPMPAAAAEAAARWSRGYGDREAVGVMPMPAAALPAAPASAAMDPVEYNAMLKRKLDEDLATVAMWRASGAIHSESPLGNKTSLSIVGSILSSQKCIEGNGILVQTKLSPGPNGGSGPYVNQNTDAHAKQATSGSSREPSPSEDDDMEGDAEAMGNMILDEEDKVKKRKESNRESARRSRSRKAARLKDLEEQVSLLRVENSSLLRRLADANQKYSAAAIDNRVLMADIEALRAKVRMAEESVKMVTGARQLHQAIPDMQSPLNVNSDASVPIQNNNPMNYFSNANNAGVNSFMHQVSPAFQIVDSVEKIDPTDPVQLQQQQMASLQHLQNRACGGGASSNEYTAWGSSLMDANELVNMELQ
# Assay: protein-binding microarray (RPBM); PBS, 2% BSA, 51.3 ng/ul salmon testes DNA, 50 uM zinc acetate, 200 nM TF, 25 C, 1 h; high values mean tight binding
# Details: protein: recombinant; tags: N-terminal polyhistidine and DsRed monomer fusion (pET32a); chain copies: 2; label: CyDye5-dUTP incorporated in the synthesized complementary strand; 3' TTTTT single-stranded linker to array surface; dsDNA, one strand shown
# In short: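 The binding signal for each feature is its fluorescence intensity in arbitrary units. An Axon 4000B scanner was used to read a custom Agilent array that had been made double-stranded with Cy5-dUTP primer extension, blocked with 2% BSA, incubated at 25 °C for 1 h with 200 nM protein in PBS, 2% BSA, salmon testes DNA and 50 µM zinc acetate, and washed. The protein was an N-terminal polyhistidine–DsRed transcription factor fusion from E. coli BL21-CodonPlus, purified on Ni–NTA.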
row,Sequence,binding signal
1,ATCTGCTTTGTGAGGCACATGAAGCTGGAGATATCTGTCACGGAGTCACCTAGTGCAG,4740 fluorescence intensity (a.u.)
2,CAATTTAATGCTACTTATCTCACATGATGTCTTGGATGTTCGGAGTCACCTAGTGCAG,3980 fluorescence intensity (a.u.)
3,CTGTGCCGCTCGCTCGTTCGCTCTGTGACTGTACGTACATCGGAGTCACCTAGTGCAG,4590 fluorescence intensity (a.u.)
4,GTGCCTCCGTAGCAATGCCACGTCAGCATATGGAGCGGGTCGGAGTCACCTAGTGCAG,44600 fluorescence intensity (a.u.)
5,CGCCGGCACAGCGACATAGCTGACGTCGACGATGCTCACTCGGAGTCACCTAGTGCAG,5350 fluorescence intensity (a.u.)
6,CACACTGAGTCAGCTGCCACGTCGGATAAAACCGGAGTCACGGAGTCACCTAGTGCAG,10500 fluorescence intensity (a.u.)
7,ATTAAGCACTACGTCAGATATGATTGGCCATCATTGCATTCGGAGTCACCTAGTGCAG,3150 fluorescence intensity (a.u.)
8,TGGTAGGGAAGCAGGTGGAAGGAGGACAGGAAGGCCCAATCGGAGTCACCTAGTGCAG,34000 fluorescence intensity (a.u.)
9,GTAATTAAATTAAATTAAATTGATTAATACCAACCCTGGTCGGAGTCACCTAGTGCAG,24500 fluorescence intensity (a.u.)
10,TTAGTGCATGCTGCTAACTAAATACACGTAGCTTGTTGATCGGAGTCACCTAGTGCAG,3310 fluorescence intensity (a.u.)
11,CACAGTCGACGACACCCTCCATCTCCGTCCCTCCCACTCCCGGAGTCACCTAGTGCAG,7160 fluorescence intensity (a.u.)
12,GGTGTGGAGGGGTTGGACCAGAGCACGACGACGGCGAGGACGGAGTCACCTAGTGCAG,45100 fluorescence intensity (a.u.)
13,CATTATACATGTGTCATGTGTATTCGACTTCTGTGCTGCCCGGAGTCACCTAGTGCAG,4750 fluorescence intensity (a.u.)
14,TATGAGGGTATCAGGGTCGTTGAGGTCTCTCCTCCTACACCGGAGTCACCTAGTGCAG,41000 fluorescence intensity (a.u.)
15,GCGCGCCACGCCACGCCACGCGCCCACGCCTCGCCTCGCCCGGAGTCACCTAGTGCAG,10000 fluorescence intensity (a.u.)
16,GCTCTCGCTGACGCTGCCGCTCCGCCTGCCTCCGCCCGCGCGGAGTCACCTAGTGCAG,3900 fluorescence intensity (a.u.)
17,TGTCAAATCATGACGCAATTAGGCTCAGAAGATTCGTCTCCGGAGTCACCTAGTGCAG,4030 fluorescence intensity (a.u.)
18,CATTATACTGTTCATAAACATGAATATCACAACCTGTTCTCGGAGTCACCTAGTGCAG,21100 fluorescence intensity (a.u.)
19,ATTCACTGGAGGTGGTGCATCAGCATCACCAAAGCTAGCACGGAGTCACCTAGTGCAG,3970 fluorescence intensity (a.u.)
20,TTCTTCGAGGACCACATGCGTGAGTGGATGACGGAGTTCCCGGAGTCACCTAGTGCAG,3950 fluorescence intensity (a.u.)
21,TCAGTAGTTGCTTCTCGCAACGTCACAGGCTTTAGATGCACGGAGTCACCTAGTGCAG,44200 fluorescence intensity (a.u.)

row,Sequence,binding signal
1,GCTGTTGGTTGGTGCCACATCCCACGCTGCCATGCCATGCCGGAGTCACCTAGTGCAG,4910 fluorescence intensity (a.u.)
2,GATTAAATGGAAGAGAGAATGAATAATTAAGATTTAAAGACGGAGTCACCTAGTGCAG,27400 fluorescence intensity (a.u.)
3,TTAGTTTTATATAAAATGTGTCACATGATAATAGTAGTACCGGAGTCACCTAGTGCAG,3870 fluorescence intensity (a.u.)
4,TTCTCAGCCAATCCCCAGCTCACACGTGCCAACTCTTCCACGGAGTCACCTAGTGCAG,7630 fluorescence intensity (a.u.)
5,GAAGAATCGGCCCAACGACCAAGAGGGAGTCAAAATAGACCGGAGTCACCTAGTGCAG,22600 fluorescence intensity (a.u.)
6,TTCCATCCAGAGTGCGTCACGAACGCGCCAGTCGCCCGGTCGGAGTCACCTAGTGCAG,3990 fluorescence intensity (a.u.)
7,AACCTCAATGTTCCACGTCATCATTAATTTACAGCCGTTGCGGAGTCACCTAGTGCAG,39400 fluorescence intensity (a.u.)
8,CATAGTTGACTTCCAAGGCAAGACAGATGAGATATGCATTCGGAGTCACCTAGTGCAG,45500 fluorescence intensity (a.u.)
9,GAATTAGCTTGATTGACAGAAACAAATGGCTACAACTACACGGAGTCACCTAGTGCAG,65500 fluorescence intensity (a.u.)
10,TTAGGACCATAATATCTAATGTTACATGCCACGTACCAAACGGAGTCACCTAGTGCAG,7280 fluorescence intensity (a.u.)
11,GCGGCGCCTCCGGGAAGCGCGGCGCCGCGTCCTCCTCCTCCGGAGTCACCTAGTGCAG,3170 fluorescence intensity (a.u.)
12,CGTCCCTTGGACGTCATCTTCTCCTCACGTGCATTGCCTCCGGAGTCACCTAGTGCAG,4360 fluorescence intensity (a.u.)
13,ATAATGCTGACTGAACTGCCATGTGTACGCCACGTAGACCCGGAGTCACCTAGTGCAG,27600 fluorescence intensity (a.u.)
14,TTCATGCGCCCACATGACGTAGTGAATTAGTGGACTATGTCGGAGTCACCTAGTGCAG,4570 fluorescence intensity (a.u.)
15,TCCAGGGAGCCGCGGTGGCATATGTTGCTGACATGTTTTCCGGAGTCACCTAGTGCAG,5340 fluorescence intensity (a.u.)
16,CCAAACCCCACGCACGCCGCGTCGCCGCCTCCTCCTCTCCCGGAGTCACCTAGTGCAG,3670 fluorescence intensity (a.u.)
17,GCGTGGGGCGCCGGTGGCGGAGGGTGGGGACGACAACCAGCGGAGTCACCTAGTGCAG,65500 fluorescence intensity (a.u.)
18,CTCTCTTCCTCTCTCTCTCCTCCGCGTAGGATTTAGCCTGCGGAGTCACCTAGTGCAG,3880 fluorescence intensity (a.u.)
19,TCCACCGTCTGCTACTGCTAGCGTGCTACTGTCTCGCTGACGGAGTCACCTAGTGCAG,3350 fluorescence intensity (a.u.)
20,TGAGGATGCAAGAGAATCCTAAAAGGTAAGGCAGCATGCACGGAGTCACCTAGTGCAG,44100 fluorescence intensity (a.u.)
21,ACCCACGCACTCACTGACGATGCAATGCGGCCATATGCTACGGAGTCACCTAGTGCAG,3240 fluorescence intensity (a.u.)
